We go through 1 sequence from publication PMC7862700, “An all-to-all approach to the identification of sequence-specific readers for epigenetic DNA modifications on cytosine”.

Holding throughout (test): DAPPL (digital affinity profiling via proximity ligation, sequencing); 10 mM Tris-HCl pH 7.5, 50 mM NaCl, 1 mM DTT, 4% glycerol, room temperature, 30 min; GST-TFs on glutathione beads, 16-mer random dsDNA library, 0.1% formaldehyde crosslink after washing; high values mean tight binding
For one experiment, the target named is T1, FEV (Homo sapiens, UniProt Q99581 1-238).
T1 sequence: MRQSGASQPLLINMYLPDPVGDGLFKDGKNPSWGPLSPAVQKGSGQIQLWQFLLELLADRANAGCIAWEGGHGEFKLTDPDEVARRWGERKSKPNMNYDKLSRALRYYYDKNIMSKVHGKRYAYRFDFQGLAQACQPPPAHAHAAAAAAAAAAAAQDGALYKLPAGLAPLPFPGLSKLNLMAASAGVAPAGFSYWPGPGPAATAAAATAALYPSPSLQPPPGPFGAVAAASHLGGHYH
The following applies: protein: recombinant; tags: N-terminal GST; dsDNA, one strand shown. The method in brief:
(§1)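 Binding signal is each hexamer's read frequency for a factor divided by its frequency in the tag-only sample. The factors were GST-fused human transcription factors from yeast, captured on glutathione beads, DNA-barcoded and pooled with that sample. Pools were incubated with 200 nmole of a random double-stranded 16-mer DNA library in Tris/NaCl/DTT/glycerol buffer at room temperature for 30 min, then washed, crosslinked with 0.1% formaldehyde, proximity-ligated with BsaI/T4 ligase (1 h, 37 °C), PCR-amplified and sequenced on an Illumina NextSeq500.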

Another experiment concerns the target ETV5 (Homo sapiens, UniProt P41161 1-510). Particulars: protein: recombinant; tags: N-terminal GST; dsDNA, one strand shown. The method in brief: as §1
In the next experiment the target is HSF1 (Homo sapiens, UniProt Q00613 1-529). The following applies: protein: recombinant; tags: N-terminal GST; chain copies: 3; dsDNA, one strand shown. The method in brief:
as §1

The next experiment addresses T2, SPIC (Homo sapiens, UniProt Q8N5J4 1-248).
T2 sequence: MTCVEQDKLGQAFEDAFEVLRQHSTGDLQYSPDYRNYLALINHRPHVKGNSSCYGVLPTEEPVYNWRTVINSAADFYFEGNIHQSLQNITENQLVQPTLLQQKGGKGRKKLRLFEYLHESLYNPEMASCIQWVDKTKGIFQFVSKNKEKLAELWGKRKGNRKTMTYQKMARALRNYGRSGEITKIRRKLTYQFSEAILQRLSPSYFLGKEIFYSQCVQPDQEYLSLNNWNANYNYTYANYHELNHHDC
Particulars: protein: recombinant; tags: N-terminal GST; dsDNA, one strand shown. The procedure, abridged: as §1

The next experiment deals with ELF4 (Homo sapiens, UniProt Q99607 1-663). Particulars: protein: recombinant; tags: N-terminal GST; dsDNA, one strand shown. The procedure, abridged:
as §1

The next experiment addresses T3, ELK4 (Homo sapiens, UniProt P28324-2 1-405).
T3 sequence: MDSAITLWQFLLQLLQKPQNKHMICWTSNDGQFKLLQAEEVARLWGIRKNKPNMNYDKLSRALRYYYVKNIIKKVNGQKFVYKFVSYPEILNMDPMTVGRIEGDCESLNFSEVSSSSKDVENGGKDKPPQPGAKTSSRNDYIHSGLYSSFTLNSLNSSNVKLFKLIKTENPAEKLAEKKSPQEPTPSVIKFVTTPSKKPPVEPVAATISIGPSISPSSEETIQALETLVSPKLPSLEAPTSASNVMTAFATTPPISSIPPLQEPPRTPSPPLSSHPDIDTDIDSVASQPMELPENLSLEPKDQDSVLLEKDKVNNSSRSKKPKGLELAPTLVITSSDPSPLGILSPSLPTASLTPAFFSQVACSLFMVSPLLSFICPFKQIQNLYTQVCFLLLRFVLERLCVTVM
The following applies: protein: recombinant; tags: N-terminal GST; dsDNA, one strand shown. The method in brief: as §1

Another experiment concerns the target T4, ETV2 (Homo sapiens, UniProt O00321 1-342).
T4 sequence: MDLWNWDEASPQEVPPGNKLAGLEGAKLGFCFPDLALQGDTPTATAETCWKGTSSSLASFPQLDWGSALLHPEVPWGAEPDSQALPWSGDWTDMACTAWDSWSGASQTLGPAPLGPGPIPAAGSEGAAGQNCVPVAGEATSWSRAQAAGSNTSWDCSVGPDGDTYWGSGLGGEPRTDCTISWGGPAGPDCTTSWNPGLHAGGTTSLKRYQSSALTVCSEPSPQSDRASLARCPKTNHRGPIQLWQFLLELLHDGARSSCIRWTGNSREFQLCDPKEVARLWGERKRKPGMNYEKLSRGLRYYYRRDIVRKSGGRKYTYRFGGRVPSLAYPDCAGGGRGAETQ
Particulars: protein: recombinant; tags: N-terminal GST; dsDNA, one strand shown. The method in brief:
as §1

The next experiment concerns the target T5, ELF3 (Homo sapiens, UniProt P78545 1-371).
T5 sequence: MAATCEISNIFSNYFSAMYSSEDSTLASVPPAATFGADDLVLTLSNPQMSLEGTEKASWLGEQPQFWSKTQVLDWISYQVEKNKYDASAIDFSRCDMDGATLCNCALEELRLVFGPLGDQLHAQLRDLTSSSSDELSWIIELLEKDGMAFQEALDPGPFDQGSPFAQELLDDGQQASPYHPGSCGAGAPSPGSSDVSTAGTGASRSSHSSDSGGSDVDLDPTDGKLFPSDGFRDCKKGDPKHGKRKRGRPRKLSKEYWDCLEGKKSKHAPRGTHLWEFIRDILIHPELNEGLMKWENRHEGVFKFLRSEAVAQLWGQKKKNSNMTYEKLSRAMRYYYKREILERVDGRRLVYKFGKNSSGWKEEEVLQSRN
Particulars: protein: recombinant; tags: N-terminal GST; dsDNA, one strand shown. The procedure, abridged:
as §1

In the next experiment the target is CRX (Homo sapiens, UniProt O43186 1-299). Particulars: protein: recombinant; tags: N-terminal GST; dsDNA, one strand shown. The procedure, abridged: as §1
The next experiment addresses ETV1 (Homo sapiens, UniProt P50549 1-477). The following applies: protein: recombinant; tags: N-terminal GST; dsDNA, one strand shown. The procedure, abridged: as §1
A further experiment concerns the target T6, ERF (Homo sapiens, UniProt P50548 1-548).
T6 sequence: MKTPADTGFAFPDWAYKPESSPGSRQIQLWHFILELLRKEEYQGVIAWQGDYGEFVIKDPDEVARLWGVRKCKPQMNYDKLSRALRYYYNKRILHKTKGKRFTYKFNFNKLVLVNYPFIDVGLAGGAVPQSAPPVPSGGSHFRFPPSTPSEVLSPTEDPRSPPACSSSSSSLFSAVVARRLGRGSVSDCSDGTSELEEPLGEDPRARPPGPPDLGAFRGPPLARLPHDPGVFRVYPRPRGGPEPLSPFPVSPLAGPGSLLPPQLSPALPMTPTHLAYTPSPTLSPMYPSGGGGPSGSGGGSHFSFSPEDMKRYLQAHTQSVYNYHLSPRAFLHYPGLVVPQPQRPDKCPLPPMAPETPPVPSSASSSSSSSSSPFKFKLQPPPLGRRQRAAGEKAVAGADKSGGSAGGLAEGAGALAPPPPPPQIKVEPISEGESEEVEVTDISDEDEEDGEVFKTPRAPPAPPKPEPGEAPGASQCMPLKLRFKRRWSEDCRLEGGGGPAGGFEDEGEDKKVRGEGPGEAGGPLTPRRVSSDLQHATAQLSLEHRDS
Particulars: protein: recombinant; tags: N-terminal GST; dsDNA, one strand shown. The method in brief:
as §1

For another experiment, the target named is T7, ETV3L (Homo sapiens, UniProt Q6ZN32 1-361).
T7 sequence: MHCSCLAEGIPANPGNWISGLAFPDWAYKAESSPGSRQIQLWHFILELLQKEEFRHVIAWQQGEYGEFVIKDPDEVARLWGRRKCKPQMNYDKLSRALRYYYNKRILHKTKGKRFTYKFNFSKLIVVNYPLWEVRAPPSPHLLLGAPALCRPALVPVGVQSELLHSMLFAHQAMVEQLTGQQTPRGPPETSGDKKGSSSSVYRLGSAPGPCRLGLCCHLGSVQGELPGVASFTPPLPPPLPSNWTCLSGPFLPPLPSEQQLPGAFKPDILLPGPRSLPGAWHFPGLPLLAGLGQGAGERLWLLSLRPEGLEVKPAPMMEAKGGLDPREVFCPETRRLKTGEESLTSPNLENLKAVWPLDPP
Particulars: protein: recombinant; tags: N-terminal GST; dsDNA, one strand shown. The procedure, abridged:
as §1

In the next experiment the target is T8, ETS2 (Homo sapiens, UniProt P15036 1-469).
T8 sequence: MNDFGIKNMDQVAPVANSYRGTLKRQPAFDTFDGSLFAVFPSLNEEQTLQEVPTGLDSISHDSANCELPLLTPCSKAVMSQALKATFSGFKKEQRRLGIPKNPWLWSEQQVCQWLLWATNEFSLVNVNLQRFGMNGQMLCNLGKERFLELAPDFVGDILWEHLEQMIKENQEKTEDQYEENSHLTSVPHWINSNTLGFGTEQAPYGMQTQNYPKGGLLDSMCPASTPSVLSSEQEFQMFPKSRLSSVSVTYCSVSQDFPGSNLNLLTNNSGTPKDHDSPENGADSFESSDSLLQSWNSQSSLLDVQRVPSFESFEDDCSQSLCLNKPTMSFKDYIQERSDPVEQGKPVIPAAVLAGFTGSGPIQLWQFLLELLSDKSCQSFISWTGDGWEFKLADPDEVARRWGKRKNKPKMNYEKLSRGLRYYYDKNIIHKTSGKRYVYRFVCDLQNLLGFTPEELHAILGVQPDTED
Particulars: protein: recombinant; tags: N-terminal GST; dsDNA, one strand shown. The method in brief: as §1

For another experiment, the target named is T9, SPDEF (Homo sapiens, UniProt O95238 1-335).
T9 sequence: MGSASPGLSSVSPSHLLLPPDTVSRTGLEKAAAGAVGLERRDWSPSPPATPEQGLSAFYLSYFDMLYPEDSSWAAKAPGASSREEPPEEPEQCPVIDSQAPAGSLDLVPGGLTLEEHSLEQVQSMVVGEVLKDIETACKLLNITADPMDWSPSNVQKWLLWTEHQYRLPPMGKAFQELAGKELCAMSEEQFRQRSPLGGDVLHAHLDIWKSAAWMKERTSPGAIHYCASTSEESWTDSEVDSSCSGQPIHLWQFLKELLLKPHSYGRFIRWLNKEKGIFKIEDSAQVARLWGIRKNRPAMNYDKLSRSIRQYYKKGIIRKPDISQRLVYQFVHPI
Particulars: protein: recombinant; tags: N-terminal GST; dsDNA, one strand shown. The procedure, abridged:
as §1

The next experiment addresses T10, ETV7 (Homo sapiens, UniProt Q9Y603 1-341).
T10 sequence: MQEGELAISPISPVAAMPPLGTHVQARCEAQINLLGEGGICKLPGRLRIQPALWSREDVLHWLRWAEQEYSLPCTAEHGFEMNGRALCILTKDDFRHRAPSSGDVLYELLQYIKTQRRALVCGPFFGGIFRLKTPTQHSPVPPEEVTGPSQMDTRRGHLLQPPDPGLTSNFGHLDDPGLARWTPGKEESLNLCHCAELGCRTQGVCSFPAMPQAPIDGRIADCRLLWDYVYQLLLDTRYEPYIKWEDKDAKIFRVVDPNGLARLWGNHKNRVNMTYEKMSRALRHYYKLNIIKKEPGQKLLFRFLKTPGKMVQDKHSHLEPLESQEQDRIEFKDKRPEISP
Particulars: protein: recombinant; tags: N-terminal GST; dsDNA, one strand shown. The method in brief: as §1

The target in another experiment is T11, ELF5 (Homo sapiens, UniProt Q9UKW6-2 1-255).
T11 sequence: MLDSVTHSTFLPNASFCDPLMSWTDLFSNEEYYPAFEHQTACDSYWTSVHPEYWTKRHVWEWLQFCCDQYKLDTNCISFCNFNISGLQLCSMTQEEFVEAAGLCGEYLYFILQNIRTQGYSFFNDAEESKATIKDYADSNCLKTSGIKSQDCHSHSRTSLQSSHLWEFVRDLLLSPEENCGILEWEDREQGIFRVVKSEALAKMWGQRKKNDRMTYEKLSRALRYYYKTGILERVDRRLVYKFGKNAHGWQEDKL
Particulars: protein: recombinant; tags: N-terminal GST; dsDNA, one strand shown. The procedure, abridged:
as §1

A further experiment addresses T12, ETV3 (Homo sapiens, UniProt P41162-2 1-143).
T12 sequence: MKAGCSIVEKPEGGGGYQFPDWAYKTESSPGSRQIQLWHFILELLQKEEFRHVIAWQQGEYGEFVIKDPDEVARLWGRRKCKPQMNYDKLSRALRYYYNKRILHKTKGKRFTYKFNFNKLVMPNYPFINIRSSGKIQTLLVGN
Particulars: protein: recombinant; tags: N-terminal GST; dsDNA, one strand shown. The method in brief: as §1

In the next experiment the target is ETV6 (Homo sapiens, UniProt P41212 1-452). Particulars: protein: recombinant; tags: N-terminal GST; dsDNA, one strand shown. The method in brief: as §1
ETV6, sequence (P41212 whole entry): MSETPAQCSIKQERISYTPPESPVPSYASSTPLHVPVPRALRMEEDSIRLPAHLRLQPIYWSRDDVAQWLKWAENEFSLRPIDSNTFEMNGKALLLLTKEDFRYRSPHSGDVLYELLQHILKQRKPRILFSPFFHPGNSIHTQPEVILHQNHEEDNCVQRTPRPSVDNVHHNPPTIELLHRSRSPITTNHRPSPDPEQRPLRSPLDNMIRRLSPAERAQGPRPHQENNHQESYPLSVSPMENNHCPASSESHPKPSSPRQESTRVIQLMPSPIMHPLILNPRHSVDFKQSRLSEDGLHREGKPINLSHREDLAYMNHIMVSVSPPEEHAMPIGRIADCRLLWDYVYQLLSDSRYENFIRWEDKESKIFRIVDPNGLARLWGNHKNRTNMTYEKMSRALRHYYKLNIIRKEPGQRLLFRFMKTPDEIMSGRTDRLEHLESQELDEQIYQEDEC

HSF1, sequence (Q00613 whole entry): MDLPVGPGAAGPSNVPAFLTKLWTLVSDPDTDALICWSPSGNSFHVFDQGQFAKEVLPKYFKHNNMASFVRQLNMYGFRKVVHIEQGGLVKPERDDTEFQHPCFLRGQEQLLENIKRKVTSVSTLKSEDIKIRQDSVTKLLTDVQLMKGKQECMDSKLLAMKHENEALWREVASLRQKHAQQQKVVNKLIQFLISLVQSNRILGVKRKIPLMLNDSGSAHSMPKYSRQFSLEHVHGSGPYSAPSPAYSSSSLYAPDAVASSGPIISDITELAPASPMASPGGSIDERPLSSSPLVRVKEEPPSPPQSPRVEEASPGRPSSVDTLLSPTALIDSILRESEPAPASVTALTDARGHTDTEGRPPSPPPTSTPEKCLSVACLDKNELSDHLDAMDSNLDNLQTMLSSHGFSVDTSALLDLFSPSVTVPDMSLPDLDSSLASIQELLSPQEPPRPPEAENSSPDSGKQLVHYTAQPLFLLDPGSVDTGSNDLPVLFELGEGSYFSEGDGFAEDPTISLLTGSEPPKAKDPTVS
ETV5, sequence (P41161 whole entry): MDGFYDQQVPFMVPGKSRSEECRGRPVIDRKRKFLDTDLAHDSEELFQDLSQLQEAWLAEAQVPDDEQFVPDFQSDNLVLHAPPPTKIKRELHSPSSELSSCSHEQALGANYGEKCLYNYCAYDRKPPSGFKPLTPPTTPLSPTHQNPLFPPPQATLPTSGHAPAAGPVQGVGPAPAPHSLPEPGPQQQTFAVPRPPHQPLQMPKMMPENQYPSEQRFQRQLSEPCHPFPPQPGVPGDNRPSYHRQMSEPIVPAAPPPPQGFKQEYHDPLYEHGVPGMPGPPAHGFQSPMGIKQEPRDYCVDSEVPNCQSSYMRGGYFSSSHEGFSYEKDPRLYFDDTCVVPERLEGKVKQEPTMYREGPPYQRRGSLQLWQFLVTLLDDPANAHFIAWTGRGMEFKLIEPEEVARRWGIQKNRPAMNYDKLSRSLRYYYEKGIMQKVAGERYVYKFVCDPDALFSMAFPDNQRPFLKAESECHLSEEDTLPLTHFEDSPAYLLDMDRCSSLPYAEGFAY
CRX, sequence (O43186 whole entry): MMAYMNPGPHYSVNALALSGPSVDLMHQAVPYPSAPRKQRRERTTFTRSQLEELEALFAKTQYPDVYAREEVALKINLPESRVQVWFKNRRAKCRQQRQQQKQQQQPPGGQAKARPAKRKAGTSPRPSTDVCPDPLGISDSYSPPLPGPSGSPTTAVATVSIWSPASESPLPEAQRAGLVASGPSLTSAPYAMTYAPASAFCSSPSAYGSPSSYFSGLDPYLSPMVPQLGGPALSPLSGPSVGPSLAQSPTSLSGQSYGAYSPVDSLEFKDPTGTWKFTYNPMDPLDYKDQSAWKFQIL
ELF4, sequence (Q99607 whole entry): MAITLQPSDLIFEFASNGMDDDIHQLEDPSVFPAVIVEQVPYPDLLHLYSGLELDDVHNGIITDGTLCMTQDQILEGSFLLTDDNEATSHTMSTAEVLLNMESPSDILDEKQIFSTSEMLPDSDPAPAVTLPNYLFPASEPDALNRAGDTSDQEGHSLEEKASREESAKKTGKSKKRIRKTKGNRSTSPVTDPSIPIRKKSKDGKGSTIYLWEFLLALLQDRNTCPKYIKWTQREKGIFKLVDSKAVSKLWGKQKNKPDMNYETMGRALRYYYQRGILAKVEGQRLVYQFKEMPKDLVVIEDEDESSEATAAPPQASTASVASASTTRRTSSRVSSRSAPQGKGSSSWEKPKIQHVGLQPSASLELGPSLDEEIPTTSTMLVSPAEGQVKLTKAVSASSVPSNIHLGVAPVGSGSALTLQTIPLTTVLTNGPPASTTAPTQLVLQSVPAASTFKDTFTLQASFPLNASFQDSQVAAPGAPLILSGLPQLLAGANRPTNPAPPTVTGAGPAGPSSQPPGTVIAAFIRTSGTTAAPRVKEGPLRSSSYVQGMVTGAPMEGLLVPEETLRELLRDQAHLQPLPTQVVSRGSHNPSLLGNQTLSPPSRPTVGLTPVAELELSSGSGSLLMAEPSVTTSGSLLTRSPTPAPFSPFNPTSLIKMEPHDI
ETV1, sequence (P50549 whole entry): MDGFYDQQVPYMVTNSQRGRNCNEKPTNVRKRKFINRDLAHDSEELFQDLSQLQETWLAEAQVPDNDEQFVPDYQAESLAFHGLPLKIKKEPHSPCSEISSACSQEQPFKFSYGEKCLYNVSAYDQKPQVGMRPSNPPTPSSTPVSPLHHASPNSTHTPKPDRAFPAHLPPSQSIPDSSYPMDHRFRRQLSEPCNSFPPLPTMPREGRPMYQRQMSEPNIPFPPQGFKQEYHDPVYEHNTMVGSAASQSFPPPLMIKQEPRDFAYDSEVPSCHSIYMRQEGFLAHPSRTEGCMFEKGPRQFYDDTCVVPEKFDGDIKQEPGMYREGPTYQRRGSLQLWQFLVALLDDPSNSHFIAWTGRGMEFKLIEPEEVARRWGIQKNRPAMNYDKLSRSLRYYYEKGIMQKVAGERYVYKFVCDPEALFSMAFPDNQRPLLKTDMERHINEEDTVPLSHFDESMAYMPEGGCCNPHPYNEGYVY

Regarding GCCTCG, the binding signal with FEV was 1.25 fold enrichment (6-mer frequency, TF over GST control); with ETV5, 1.33 fold enrichment (6-mer frequency, TF over GST control); in the experiment with HSF1, 1.31 fold enrichment (6-mer frequency, TF over GST control); with SPIC it was 1.07 fold enrichment (6-mer frequency, TF over GST control); with ELF4, 1.38 fold enrichment (6-mer frequency, TF over GST control); in the experiment with ELK4 it was 1.32 fold enrichment (6-mer frequency, TF over GST control). Also, the binding signal with ETV2 was 1.06 fold enrichment (6-mer frequency, TF over GST control); with ELF3 it was 1.33 fold enrichment (6-mer frequency, TF over GST control); in the experiment with CRX, 1.08 fold enrichment (6-mer frequency, TF over GST control); with ETV1 it was 1.26 fold enrichment (6-mer frequency, TF over GST control); in the experiment with ERF it was 1.14 fold enrichment (6-mer frequency, TF over GST control); in the experiment with ETV3L, 1.28 fold enrichment (6-mer frequency, TF over GST control). Further, the binding signal was 1.31 fold enrichment (6-mer frequency, TF over GST control) in the experiment with ETS2; 1.19 fold enrichment (6-mer frequency, TF over GST control) with SPDEF; 1.26 fold enrichment (6-mer frequency, TF over GST control) with ETV7; 1.23 fold enrichment (6-mer frequency, TF over GST control) with ELF5; 1.28 fold enrichment (6-mer frequency, TF over GST control) in the experiment with ETV3; 1.37 fold enrichment (6-mer frequency, TF over GST control) in the experiment with ETV6.
